Key:
Mel-DCC-11 = assay: cell viability relative to DMSO control (fraction of DMSO control); higher = less cytotoxic, active = 0.5 or less; conditions: 1 µM; 120 h
Procedure, shortened: (§1)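 A library of 315 approved anti-cancer drugs (TargetMol) was acoustically pre-spotted into 384-well plates and tested at 1 µM in duplicate for 120 h. Cells were added in 40 µl per well: NHEM-hTERT immortalized melanocytes at 2500/well, and patient-derived Mel-DCC-11 and its resistant subline Mel-DCC-11-R at 1500/well. The subline was tested both alone and with 8 µM of its selecting drug. Viability was read by ATPlite 1step luminescence, normalised to DMSO controls and averaged over duplicates.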

NHEM-hTERT = assay: as above; conditions: 1 µM; 120 h
Procedure, shortened: as §1

Mel-DCC-11-R = assay: cell viability relative to DMSO control (fraction of DMSO control); higher = less cytotoxic, active = 0.8 or less; conditions: 1 µM, 120 h
Procedure, shortened: as §1

Measured: cell viability

O=c1[nH]c(=O)n([C@H]2C[C@H](O)[C@@H](CO)O2)cc1F [Floxuridine]
inactive: Mel-DCC-11 1.34 | NHEM-hTERT 1.11 | Mel-DCC-11-R; vemurafenib co-treatment 0 µM 1.24 | Mel-DCC-11-R; vemurafenib co-treatment 8 µM 1.07

COc1c2occc2cc2ccc(=O)oc12 [8-Methoxypsoralen]
inactive: Mel-DCC-11 0.799 | NHEM-hTERT 1.09 | Mel-DCC-11-R; vemurafenib co-treatment 0 µM 1.05 | Mel-DCC-11-R; vemurafenib co-treatment 8 µM 1.19

Cc1ccc(NC(=O)c2ccc(CN3CCN(C)CC3)cc2)cc1Nc1nccc(-c2cccnc2)n1 [Imatinib]
inactive: Mel-DCC-11 1.15 | NHEM-hTERT 1.24 | Mel-DCC-11-R; vemurafenib co-treatment 0 µM 0.978 | Mel-DCC-11-R; vemurafenib co-treatment 8 µM 1.1

CO[C@H]1C[C@@H]2CC[C@@H](C)[C@@](O)(O2)C(=O)C(=O)N2CCCC[C@H]2C(=O)O[C@H]([C@H](C)C[C@@H]2CC[C@@H](OCCO)[C@H](OC)C2)CC(=O)[C@H](C)/C=C(\C)[C@@H](O)[C@@H](OC)C(=O)[C@H](C)C[C@H](C)/C=C/C=C/C=C/1C [Everolimus]
inactive: Mel-DCC-11 1.35 | NHEM-hTERT 0.964 | Mel-DCC-11-R; vemurafenib co-treatment 0 µM 1.57 | Mel-DCC-11-R; vemurafenib co-treatment 8 µM 0.834

C=C1CC[C@H](O)C/C1=C/C=C1\CCC[C@]2(C)[C@@H]([C@H](C)/C=C/[C@H](C)C(C)C)CC[C@@H]12 [Vitamin D2]
inactive: Mel-DCC-11 1.13 | NHEM-hTERT 0.998 | Mel-DCC-11-R; vemurafenib co-treatment 0 µM 1 | Mel-DCC-11-R; vemurafenib co-treatment 8 µM 1.16

CS(=O)(=O)c1ccc(C(=O)Nc2ccc(Cl)c(-c3ccccn3)c2)c(Cl)c1 [Vismodegib]
inactive: Mel-DCC-11 0.785 | NHEM-hTERT 0.961 | Mel-DCC-11-R; vemurafenib co-treatment 0 µM 0.807 | Mel-DCC-11-R; vemurafenib co-treatment 8 µM 0.892
